From PubChem BioAssay (NCI)
Compounds without any hit were thinned out: in the full panel of roughly 83,000, 20% have a hit.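 Values shown are percent growth following 48 h exposure of cells in 96-well plates to a single concentration of compound; below 10 was considered active.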 Calls of active or inactive are those of the source.

What was measured:
Assay in all cases: NCI-60 one-dose screen, 48 h (100 = growth as untreated, 0 = no growth, -100 = all killed)
Settings in all cases: 10 µM unless noted
NCI-H226 lung = test system: NCI-H226 lung
NCI-H322M lung = test system: NCI-H322M lung
HOP-62 NSCLC = test system: HOP-62 NSCLC
NCI-H460 lung = test system: NCI-H460 lung
NCI-H522 lung = test system: NCI-H522 lung
A549/ATCC NSCLC = test system: A549/ATCC NSCLC
786-0 renal = test system: 786-0 renal
COLO 205 colon = test system: COLO 205 colon
DU-145 prostate = test system: DU-145 prostate
K-562 leukemia = test system: K-562 leukemia
MALME-3M melanoma = test system: MALME-3M melanoma
MDA-MB-231 breast = test system: MDA-MB-231 breast
RXF 393 renal = test system: RXF 393 renal
SF-268 CNS = test system: SF-268 CNS
SF-295 CNS = test system: SF-295 CNS
SF-539 CNS = test system: SF-539 CNS
UACC-257 melanoma = test system: UACC-257 melanoma
M14 melanoma = test system: M14 melanoma
HCT-15 colon = test system: HCT-15 colon

Measured: growth

Nc1nc(SCC2(CCl)COC2)c2[nH]cnc2n1
inactive: NCI-H226 lung 100% | NCI-H322M lung 102% | HOP-62 NSCLC 89.7% | NCI-H460 lung 107% | NCI-H522 lung 80.2% | A549/ATCC NSCLC 97.8% | 786-0 renal 99.4% | COLO 205 colon 106% | DU-145 prostate 116% | K-562 leukemia 90.6% | MALME-3M melanoma 88.8% | MDA-MB-231 breast 104% | RXF 393 renal 113% | SF-268 CNS 98.5% | SF-295 CNS 110% | SF-539 CNS 99.6% | UACC-257 melanoma 99.1% | M14 melanoma 97% | HCT-15 colon 99.6%

COc1cccc(-c2nnc(N)o2)c1
inactive: NCI-H226 lung 103% | NCI-H322M lung 99.5% | HOP-62 NSCLC 102% | NCI-H460 lung 107% | NCI-H522 lung 96.8% | A549/ATCC NSCLC 102% | 786-0 renal 100% | COLO 205 colon 117% | DU-145 prostate 107% | K-562 leukemia 98.1% | MALME-3M melanoma 106% | MDA-MB-231 breast 124% | RXF 393 renal 94.6% | SF-268 CNS 111% | SF-295 CNS 113% | SF-539 CNS 111% | UACC-257 melanoma 92.7% | M14 melanoma 91.1% | HCT-15 colon 106%

Cc1ccc(NC(=O)Nc2ccc(-c3cccnc3)cc2N2CCC(CO)CC2)cc1
active: NCI-H522 lung 9.32% | A549/ATCC NSCLC 7.01% | 786-0 renal -8.69% | K-562 leukemia 9.37% | MDA-MB-231 breast 9.31% | RXF 393 renal -34.8% | SF-539 CNS 1.34%
inactive: NCI-H226 lung 54% | NCI-H322M lung 34.3% | HOP-62 NSCLC 24.9% | NCI-H460 lung 29.1% | COLO 205 colon 31.5% | DU-145 prostate 29.8% | MALME-3M melanoma 25.5% | SF-268 CNS 36.5% | SF-295 CNS 40.1% | UACC-257 melanoma 24.3% | M14 melanoma 27.1% | HCT-15 colon 20.2%

Clc1nc(Cl)c2ncn(-c3ccccc3)c2n1
inactive: NCI-H226 lung 93.4% | NCI-H322M lung 76.8% | HOP-62 NSCLC 99.4% | A549/ATCC NSCLC 95.3% | 786-0 renal 88.5% | COLO 205 colon 80.9% | DU-145 prostate 36.7% | K-562 leukemia 36.2% | MALME-3M melanoma 48.4% | MDA-MB-231 breast 63.1% | RXF 393 renal 56.1% | SF-268 CNS 68.8% | SF-295 CNS 106% | SF-539 CNS 85.2% | UACC-257 melanoma 67% | M14 melanoma 35.6% | HCT-15 colon 44.8%
active: NCI-H522 lung -68.9%

O=C(C(=O)N1CCCCC1)c1ccc(OC2OC(CO)C(O)C(O)C2O)cc1 (centres undefined)
inactive: NCI-H226 lung 102% | NCI-H322M lung 116% | HOP-62 NSCLC 104% | NCI-H460 lung 114% | NCI-H522 lung 85.3% | A549/ATCC NSCLC 101% | 786-0 renal 106% | DU-145 prostate 115% | MALME-3M melanoma 101% | MDA-MB-231 breast 110% | RXF 393 renal 104% | SF-268 CNS 105% | SF-295 CNS 125% | SF-539 CNS 100% | UACC-257 melanoma 106% | M14 melanoma 99.1% | HCT-15 colon 108%

COc1ccc2c(c1)nc(N)c1c3cc(C)c(C)cc3cn21
inactive: NCI-H226 lung 86.8% | NCI-H322M lung 94% | HOP-62 NSCLC 84.7% | NCI-H460 lung 48.4% | NCI-H522 lung 19.6% | A549/ATCC NSCLC 79.4% | 786-0 renal 91.2% | MALME-3M melanoma 76.5% | MDA-MB-231 breast 84.6% | RXF 393 renal 78.1% | SF-268 CNS 75.6% | SF-295 CNS 64.3% | SF-539 CNS 95.7% | UACC-257 melanoma 83.7% | M14 melanoma 57.5%

C=CCCCCCCCCC(=O)[O][Sn]([CH2]CCC)([CH2]CCC)[CH2]CCC
active: NCI-H226 lung -52.7% | NCI-H322M lung -88.7% | HOP-62 NSCLC -94.7% | NCI-H460 lung -83.3% | NCI-H522 lung -53% | 786-0 renal -96% | COLO 205 colon -86% | DU-145 prostate -95.2% | K-562 leukemia -16.8% | MALME-3M melanoma -79.8% | MDA-MB-231 breast -81.7% | RXF 393 renal -97.3% | SF-268 CNS -97.3% | SF-295 CNS -85.4% | SF-539 CNS -84.1% | M14 melanoma -91.1%

c1cncc(CNc2ccccc2-c2nnc(Nc3ccc4c(c3)OCO4)o2)c1
inactive: NCI-H322M lung 46.6% | HOP-62 NSCLC 27.2% | A549/ATCC NSCLC 20% | 786-0 renal 37% | MALME-3M melanoma 32.1% | MDA-MB-231 breast 16.3% | SF-268 CNS 33.5% | UACC-257 melanoma 56.2% | HCT-15 colon 10.2%
active: NCI-H226 lung -14% | NCI-H460 lung 9.93% | NCI-H522 lung 3.02% | COLO 205 colon -39.8% | DU-145 prostate 1.3% | RXF 393 renal -2.33% | SF-295 CNS 5.25% | SF-539 CNS 0.107%

COc1ccc(Cn2c(NCCCN(C)C)nc(=O)n(Cc3ccc(F)cc3)c2=O)cc1
inactive: NCI-H226 lung 90.7% | NCI-H322M lung 83% | HOP-62 NSCLC 93.5% | NCI-H460 lung 108% | NCI-H522 lung 95% | A549/ATCC NSCLC 110% | 786-0 renal 89.3% | COLO 205 colon 94.8% | DU-145 prostate 99.4% | K-562 leukemia 87.9% | MALME-3M melanoma 87.9% | MDA-MB-231 breast 81.4% | RXF 393 renal 83.7% | SF-268 CNS 83.7% | SF-295 CNS 96.2% | SF-539 CNS 108% | UACC-257 melanoma 92.4% | M14 melanoma 97.9% | HCT-15 colon 107%
